# PubChem BioAssay (NCATS)
# Where “and” joins values, the source holds several entries; their conditions need not be identical. Identical values can stand only once. Inconclusive results are not listed. A call without a number means that no potency is given here. Calls of active or inactive are those of the source. Unless noted, calls follow the shape of the full dose curve.
# Experiments:
# [1] = molecular target: Estrogen receptor (Homo sapiens) (UniProt P03372); assay: qHTS assay for small molecule antagonists of estrogen receptor alpha signaling (AID 588513; active = well fitted curve in the direction sought with a large enough effect in the signal ratio, with a control signal flat, not every such curve was filed as active; the % refers to the signal ratio)
# How it was run: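 ER-alpha-UAS-bla GripTite HEK 293 cells in medium with 2% charcoal/dextran-treated FBS were preincubated 4 h at 37 C, dosed with compound (1:2 titration), stimulated with 0.5nM 17-beta-estradiol for 18 h, then read by CCF4 beta-lactamase fluorescence.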
# [2] = molecular target: Androgen receptor (Homo sapiens) (UniProt P10275); assay: qHTS assay for small molecule antagonists of androgen receptor signaling (AID 588516; active = well fitted curve in the direction sought with a large enough effect in the signal ratio, with a control signal flat, not every such curve was filed as active; the % refers to the signal ratio)
# How it was run: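 AR-UAS-bla-GripTite HEK 293 cells (2000/well, 5 h at 37 C) received compound titrations, then R1881 at 10 nM final; after 16 h at 37 C, CCF4 dye 2 h RT, beta-lactamase fluorescence read; IC50 from Hill fits.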
# [3] = molecular target: Bile acid receptor (Homo sapiens) (UniProt Q96RI1); assay: qHTS assay for small molecule antagonists of farnesoid X receptor signaling (AID 588526)
# How it was run: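 Antagonist mode: titrated compounds tested against chenodeoxycholic acid stimulation (normalized to 50 uM CDCA and DMSO) in GeneBLAzer HEK293T cells for 16 h. Beta-lactamase read by CCF4 fluorescence; IC50 from Hill fits.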
# [4] = molecular target: Bile acid receptor (Homo sapiens) (UniProt Q96RI1); assay: qHTS assay for small molecule agonists of farnesoid X receptor signaling (AID 588527); conditions: HEK293T FXR-UAS-bla, beta-lactamase ratio, 16 h; activation: stronger effect = higher value; also: series mostly up to about 77 µM
# How it was run: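 Read-out: beta-lactamase reporter fluorescence with CCF4 substrate in GeneBLAzer FXR-UAS-bla HEK293T cells, after 16 h compound exposure at 37 C. Response scaled between DMSO basal (0%) and chenodeoxycholic acid at 100 uM (100%).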
# [5] = molecular target: Glucocorticoid receptor (Homo sapiens) (UniProt P04150); assay: qHTS assay for small molecule antagonists of glucocorticoid receptor signaling (AID 588533; active = well fitted inhibition curve with a large enough effect in the signal ratio, with a control signal flat, not every such curve was filed as active; the % refers to the signal ratio;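 also: cells stimulated with 2 nM dexamethasone as agonist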)
# How it was run: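 Antagonist-mode qHTS: compound titrations added to GRE-bla HeLa cells, then dexamethasone 2 nM final; 18 h, 37 C. CCF4 FRET fluorescence normalized to dexamethasone and DMSO; IC50 from Hill fit.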
# [6] = molecular target: Peroxisome proliferator-activated receptor gamma (Homo sapiens) (UniProt P37231); assay: qHTS assay for small molecule antagonists of peroxisome proliferator-activated receptor gamma signaling (AID 588537; active = well fitted inhibition curve with a large enough effect in the signal ratio, with a control signal flat, not every such curve was filed as active; the % refers to the signal ratio;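 also: reporter cells co-stimulated with 50 nM rosiglitazone agonist during compound treatment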)
# How it was run: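 Read-out: CCF4 fluorescence (ex 405, em 460/530 nm) after 2 h at RT. Cells were HEK293 carrying a UAS-bla reporter and treated 16 h at 37 C with compound plus rosiglitazone (50 nM final). Normalized to rosiglitazone and DMSO.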
# [7] = molecular target: Retinoic acid receptor RXR-alpha (Homo sapiens) (UniProt P19793); assay: qHTS assay for small molecule agonists of retinoid X receptor alpha signaling (AID 588544)
# [8] = qHTS assay for small molecule agonists of the antioxidant response element (ARE) signaling pathway (AID 651741; active = well fitted activation curve with a large enough effect in the signal ratio; the % refers to the signal ratio; also: potency is read from the fitted curve at half-maximal effect)
# How it was run: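 HepG2 ARE-bla reporter cells, 2,000/well; 5 h settle at 37 C/5% CO2; compound pin transfer (23 nL, DMSO); 16 h at 37 C; LiveBLAzer B/G FRET substrate, 2 h RT; fluorescence intensity read.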
# [9] = qHTS assay for small molecule activators of the p53 signaling pathway (AID 651743; active = well fitted activation curve with a large enough effect in the signal ratio, not every such curve was filed as active; the % refers to the signal ratio; also: series mostly up to about 92 µM); conditions: HCT-116 p53RE-bla, beta-lactamase FRET ratio, 16 h; activation: stronger effect = higher value
# How it was run: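 Reporter: beta-lactamase driven by p53 response elements, stably integrated in HCT-116 cells. Cells seeded at 4,000/well, 5 h preincubation, compound (DMSO) 16 h at 37 C; B/G FRET substrate 2 h RT; fluorescence intensity read.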
# [10] = qHTS assay for small molecule agonists of the antioxidant response element (ARE) signaling pathway measured by Nrf2-dependant transcriptional activity (AID 720636; active = well fitted curve in the direction sought with a large enough effect in the repeat runs; an effect the other way counts as inactive or inconclusive;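 also: HepG2 cells with an ARE-driven luciferase reporter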)
# How it was run: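 We exposed ARE-luc HepG2 cells, seeded in assay medium with 1% dialyzed FBS and allowed 6 hr to adhere, to test compounds overnight (16 hr, 37 C) before measuring luciferase with ONE-Glo.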
# [11] = qHTS assay for cell viability of the p53RE-bla HCT-116 cell line (AID 743292; active = well fitted curve in the direction sought with a large enough effect; an effect the other way counts as inactive or inconclusive; also: nearly all actives have a fitted effect of over 55% in size)
# How it was run: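 In this qHTS counter-screen, metabolically competent p53RE-bla HCT-116 cells were counted via their ATP content. Compounds were applied for 16 h at 37 C and luciferase-coupled luminescence was measured.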
# [12] = molecular target: Androgen receptor (Homo sapiens) (UniProt P10275); assay: qHTS assay for small molecule agonists of androgen receptor signaling (AID 588515; active = well fitted curve in the direction sought with a large enough effect in the signal ratio, with a control signal flat; the % refers to the signal ratio); conditions: AR-UAS-bla HEK293, beta-lactamase ratio, agonist 16 h; stronger effect = higher value
# How it was run: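 Stimulation of an AR-responsive β-lactamase reporter in GripTite HEK293 cells was measured after 16 h compound exposure at 37 °C, via CCF4 fluorescence after 2 h RT. EC50 from Hill fits, normalized to R1881 at 30 nM.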
# [13] = qHTS assay for small molecule antagonists of peroxisome proliferator-activated receptor delta signaling (AID 588535; active = well fitted inhibition curve with a large enough effect in the signal ratio, with a control signal flat, not every such curve was filed as active; the % refers to the signal ratio;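 as to max response: cells co-treated with a PPAR-delta agonist as stimulator during compound exposure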); conditions: HEK293T PPARd-UAS-bla, beta-lactamase FRET ratio, 18 h; 460 nm channel
# How it was run: (§1)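 Beta-lactamase reporter read-out (405 nm excitation, 460/530 nm emission) after CCF4 loading for 2 hrs at RT. HEK293T PPAR-delta-UAS-bla cells, 2% charcoal/dextran FBS, compounds for 18 hrs at 37 C. Hill fit gave IC50 and efficacy.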
# [14] = molecular target: Peroxisome proliferator-activated receptor delta (Homo sapiens) (UniProt Q03181); assay: as above
# How it was run: as §1
# [15] = molecular target: Peroxisome proliferator-activated receptor gamma (Homo sapiens) (UniProt P37231); assay: qHTS assay for small molecule agonists of peroxisome proliferator-activated receptor gamma signaling (AID 588536; active = well fitted curve in the direction sought with a large enough effect in the signal ratio, with a control signal flat, not every such curve was filed as active; the % refers to the signal ratio)
# How it was run: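 Beta-lactamase reporter read-out: CCF4 fluorescence (ex 405, em 460/530 nm) after 2 h at RT. HEK293 GeneBLAzer cells were treated for 16 h at 37 C. Hill fits gave EC50 and efficacy versus 2 uM rosiglitazone (100%) and DMSO (0%).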
# [16] = qHTS assay for small molecule activators of the nuclear factor-kappa B (NF-kB) signaling pathway (AID 651749; active = well fitted activation curve with a large enough effect in the signal ratio; the % refers to the signal ratio; also: series mostly up to about 77 µM); conditions: NF-kB-bla ME-180 cells, beta-lactamase FRET ratio, 16 h; activation: stronger effect = higher value
# How it was run: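 NF-kB-bla ME-180 cells, 2,000/well; 23 nL compound or DMSO pinned; 16 hr, 37C/5% CO2; beta-lactamase FRET read-out.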
# [17] = molecular target: Nuclear receptor subfamily 1 group I member 2 (Rattus norvegicus) (UniProt Q9R1A7); assay: qHTS assay for small molecule activators of the rat pregnane X receptor (rPXR) signaling pathway (AID 651751; call rule not given here); conditions: rPXR reporter cells, luciferase (One-Glo), 24 h
# [18] = molecular target: Cytochrome P450 3A4 (Homo sapiens) (UniProt P08684); assay: qHTS Assay for Activators of Cytochrome P450 3A4 (AID 885; active = well fitted curve in the direction sought with a large enough effect; an effect the other way counts as inactive or inconclusive; also: nearly all actives have a fitted effect of over 65% in size)
# How it was run: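 Activators are scored by enhanced luminescence from CYP3A4 conversion of luciferin-PPXE (25uM, equal to KM) to luciferin, after 60 min at RT with an NADPH-regenerating system.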
# Retinoic acid receptor RXR-alpha (Homo sapiens), sequence (P19793 whole entry, looked up): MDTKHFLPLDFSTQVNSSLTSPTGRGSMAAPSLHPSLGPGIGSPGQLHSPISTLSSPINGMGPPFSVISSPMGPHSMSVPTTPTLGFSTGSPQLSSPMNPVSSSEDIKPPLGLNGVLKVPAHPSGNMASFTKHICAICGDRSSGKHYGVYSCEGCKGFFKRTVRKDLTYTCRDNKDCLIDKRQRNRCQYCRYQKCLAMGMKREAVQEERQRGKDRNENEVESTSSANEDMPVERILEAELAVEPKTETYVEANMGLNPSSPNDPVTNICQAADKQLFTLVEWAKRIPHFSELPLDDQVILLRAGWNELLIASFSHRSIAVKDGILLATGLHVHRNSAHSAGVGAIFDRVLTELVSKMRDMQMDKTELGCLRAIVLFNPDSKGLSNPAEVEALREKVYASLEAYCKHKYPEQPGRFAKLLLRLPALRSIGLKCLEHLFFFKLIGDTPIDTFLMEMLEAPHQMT
# Bile acid receptor (Homo sapiens), sequence (Q96RI1 whole entry, looked up): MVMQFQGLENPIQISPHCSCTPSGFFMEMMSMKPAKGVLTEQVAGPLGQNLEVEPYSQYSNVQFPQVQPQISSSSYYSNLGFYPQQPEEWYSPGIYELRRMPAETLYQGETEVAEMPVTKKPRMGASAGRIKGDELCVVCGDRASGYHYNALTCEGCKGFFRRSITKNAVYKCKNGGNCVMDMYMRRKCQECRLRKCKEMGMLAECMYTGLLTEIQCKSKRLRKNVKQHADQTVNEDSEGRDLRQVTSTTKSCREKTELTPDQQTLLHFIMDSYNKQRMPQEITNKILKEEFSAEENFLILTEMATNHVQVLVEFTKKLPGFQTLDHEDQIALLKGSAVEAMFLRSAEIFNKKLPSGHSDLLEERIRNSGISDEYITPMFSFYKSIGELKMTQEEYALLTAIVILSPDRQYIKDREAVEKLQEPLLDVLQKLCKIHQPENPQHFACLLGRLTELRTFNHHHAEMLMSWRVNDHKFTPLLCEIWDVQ
# Peroxisome proliferator-activated receptor gamma (Homo sapiens), sequence (P37231 whole entry, looked up): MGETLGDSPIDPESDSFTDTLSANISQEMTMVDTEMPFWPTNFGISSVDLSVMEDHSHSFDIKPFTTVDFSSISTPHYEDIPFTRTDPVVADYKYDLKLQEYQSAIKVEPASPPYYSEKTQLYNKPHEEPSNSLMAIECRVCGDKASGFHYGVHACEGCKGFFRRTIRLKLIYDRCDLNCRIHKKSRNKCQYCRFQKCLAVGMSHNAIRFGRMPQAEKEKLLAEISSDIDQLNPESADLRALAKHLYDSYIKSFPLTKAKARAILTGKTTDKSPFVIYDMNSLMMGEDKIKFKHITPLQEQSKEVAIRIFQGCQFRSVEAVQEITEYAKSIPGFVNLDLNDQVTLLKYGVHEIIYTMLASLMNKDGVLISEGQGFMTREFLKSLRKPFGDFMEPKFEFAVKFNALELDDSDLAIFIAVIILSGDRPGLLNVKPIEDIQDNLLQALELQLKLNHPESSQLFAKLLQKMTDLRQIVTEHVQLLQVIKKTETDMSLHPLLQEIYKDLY
# Cytochrome P450 3A4 (Homo sapiens), sequence (P08684 whole entry, looked up): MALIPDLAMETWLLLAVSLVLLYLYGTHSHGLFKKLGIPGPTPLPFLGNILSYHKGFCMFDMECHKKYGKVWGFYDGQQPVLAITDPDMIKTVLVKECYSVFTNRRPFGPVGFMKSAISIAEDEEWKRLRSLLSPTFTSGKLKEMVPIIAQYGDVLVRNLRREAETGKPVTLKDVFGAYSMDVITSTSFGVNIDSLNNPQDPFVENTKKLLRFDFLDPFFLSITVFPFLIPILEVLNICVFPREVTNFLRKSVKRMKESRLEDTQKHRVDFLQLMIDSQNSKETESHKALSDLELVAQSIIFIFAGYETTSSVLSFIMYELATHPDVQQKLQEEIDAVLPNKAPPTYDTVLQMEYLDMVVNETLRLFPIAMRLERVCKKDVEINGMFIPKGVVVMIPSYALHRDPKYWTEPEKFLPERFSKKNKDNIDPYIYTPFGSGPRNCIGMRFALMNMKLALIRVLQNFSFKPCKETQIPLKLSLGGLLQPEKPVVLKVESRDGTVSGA
# Glucocorticoid receptor (Homo sapiens), sequence (P04150 whole entry, looked up): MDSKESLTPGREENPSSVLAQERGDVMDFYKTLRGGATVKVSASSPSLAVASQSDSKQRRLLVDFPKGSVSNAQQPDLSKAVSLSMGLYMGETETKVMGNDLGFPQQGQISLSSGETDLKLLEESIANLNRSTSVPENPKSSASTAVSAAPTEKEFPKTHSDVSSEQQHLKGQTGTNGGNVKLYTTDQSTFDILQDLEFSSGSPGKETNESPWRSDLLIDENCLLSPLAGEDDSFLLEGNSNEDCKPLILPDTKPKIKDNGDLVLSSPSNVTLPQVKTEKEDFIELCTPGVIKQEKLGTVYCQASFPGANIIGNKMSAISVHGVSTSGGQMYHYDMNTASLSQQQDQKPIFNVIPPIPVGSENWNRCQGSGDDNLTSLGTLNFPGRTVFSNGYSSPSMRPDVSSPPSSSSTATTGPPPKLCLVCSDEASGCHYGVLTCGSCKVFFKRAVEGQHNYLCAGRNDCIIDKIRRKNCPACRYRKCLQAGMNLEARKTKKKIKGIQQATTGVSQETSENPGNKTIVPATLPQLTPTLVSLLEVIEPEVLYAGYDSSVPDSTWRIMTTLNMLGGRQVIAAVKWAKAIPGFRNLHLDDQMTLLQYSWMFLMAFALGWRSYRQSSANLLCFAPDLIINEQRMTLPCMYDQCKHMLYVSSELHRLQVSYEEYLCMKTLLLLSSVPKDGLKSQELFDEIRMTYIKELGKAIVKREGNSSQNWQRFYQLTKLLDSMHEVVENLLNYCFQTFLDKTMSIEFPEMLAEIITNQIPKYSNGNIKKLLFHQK
# Nuclear receptor subfamily 1 group I member 2 (Rattus norvegicus), sequence (Q9R1A7 whole entry, looked up): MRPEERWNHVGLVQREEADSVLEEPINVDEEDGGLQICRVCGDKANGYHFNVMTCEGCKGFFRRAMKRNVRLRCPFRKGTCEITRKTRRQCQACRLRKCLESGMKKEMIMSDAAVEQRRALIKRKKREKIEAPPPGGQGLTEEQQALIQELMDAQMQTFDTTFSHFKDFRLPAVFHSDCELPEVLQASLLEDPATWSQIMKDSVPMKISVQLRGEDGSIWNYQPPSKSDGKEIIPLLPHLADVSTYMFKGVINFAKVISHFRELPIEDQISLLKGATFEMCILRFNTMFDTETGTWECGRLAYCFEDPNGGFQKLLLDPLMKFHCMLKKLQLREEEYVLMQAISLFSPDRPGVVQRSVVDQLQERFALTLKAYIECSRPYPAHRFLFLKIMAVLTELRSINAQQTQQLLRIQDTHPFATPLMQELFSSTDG
# Estrogen receptor (Homo sapiens), sequence (P03372 whole entry, looked up): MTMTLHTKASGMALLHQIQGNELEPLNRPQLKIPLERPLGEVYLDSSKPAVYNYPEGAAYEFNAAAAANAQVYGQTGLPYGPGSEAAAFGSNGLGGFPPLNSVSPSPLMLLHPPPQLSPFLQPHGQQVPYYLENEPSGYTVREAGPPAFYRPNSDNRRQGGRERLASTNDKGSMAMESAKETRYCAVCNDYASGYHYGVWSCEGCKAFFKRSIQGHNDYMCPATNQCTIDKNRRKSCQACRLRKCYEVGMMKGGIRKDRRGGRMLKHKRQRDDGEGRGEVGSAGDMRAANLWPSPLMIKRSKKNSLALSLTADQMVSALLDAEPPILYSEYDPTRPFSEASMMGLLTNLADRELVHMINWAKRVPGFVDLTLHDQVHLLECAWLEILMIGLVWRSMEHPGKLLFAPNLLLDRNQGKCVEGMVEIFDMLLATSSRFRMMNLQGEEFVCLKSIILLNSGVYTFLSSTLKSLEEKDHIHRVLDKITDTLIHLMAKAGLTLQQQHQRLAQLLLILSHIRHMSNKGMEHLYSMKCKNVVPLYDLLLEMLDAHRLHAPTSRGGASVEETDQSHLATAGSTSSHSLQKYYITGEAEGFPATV
# Peroxisome proliferator-activated receptor delta (Homo sapiens), sequence (Q03181 whole entry, looked up): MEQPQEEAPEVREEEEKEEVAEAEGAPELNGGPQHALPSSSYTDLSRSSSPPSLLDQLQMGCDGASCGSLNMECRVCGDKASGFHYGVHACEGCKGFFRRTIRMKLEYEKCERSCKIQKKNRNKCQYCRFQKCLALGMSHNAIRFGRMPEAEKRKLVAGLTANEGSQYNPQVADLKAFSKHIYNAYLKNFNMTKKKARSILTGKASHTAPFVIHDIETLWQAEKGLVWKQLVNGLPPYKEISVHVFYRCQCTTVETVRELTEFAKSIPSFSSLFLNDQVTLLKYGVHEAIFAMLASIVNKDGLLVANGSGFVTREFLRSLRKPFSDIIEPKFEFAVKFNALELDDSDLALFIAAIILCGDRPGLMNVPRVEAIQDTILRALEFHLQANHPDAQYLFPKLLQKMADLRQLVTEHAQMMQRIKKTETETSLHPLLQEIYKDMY
Compound,Potency [1],Potency [2],Potency [3],activation [4],Potency [5],Potency [6],Potency [7],Potency [8],activation [9],Potency [10],Potency [11],activation [12],max response [13] [%],Potency [14],Potency [15],activation [16],max response [17],Potency [18]
CCOP(=S)(OCC)SCC(=O)NC(C)C,inactive,inactive,inactive,0.181% (inactive),inactive,inactive,inactive,inactive,-0.0599% (inactive),inactive,inactive,–,–,–,–,–,–,–
CCOC1Oc2ccc(OS(C)(=O)=O)cc2C1(C)C (stereo not drawn),inactive,inactive,–,–,–,inactive,inactive,–,–,–,inactive,-8.07% (inactive),-8.85,inactive,inactive,0.657% (inactive),11.5% (inactive),–
CCOP(=O)(OCC)SCSCC,inactive,inactive,inactive,-0.362% (inactive),inactive,inactive,inactive,inactive,4.72% (inactive),inactive,inactive,6.75% (inactive),-57,–,inactive,-2% (inactive),-5.9% (inactive),–
COc1cc2c(cc1OC)-c1c(O)c(OC)cc3c1[C@H](C2)N(C)CC3,–,–,–,–,–,–,–,–,–,–,–,–,–,–,–,–,–,inactive
COCc1cnc(C2=NC(C)(C(C)C)C(=O)N2)c(C(=O)O)c1 (stereo not drawn),inactive,inactive,inactive,–,inactive,inactive,–,–,–,inactive,inactive,–,-13.7,inactive,inactive,–,-0.0309% (inactive),–
Cc1cc(Cl)ccc1OCC(=O)O,inactive,inactive,–,–,inactive,inactive,inactive,–,-6.22% (inactive) and 0.0507% (inactive),inactive,inactive,-0.462% (inactive) and -10.2% (inactive),–,–,inactive,–,-1.6% (inactive) and -6.7% (inactive),–
C/C=C(\C)C(=O)O[C@H]1C[C@@H](OC(C)=O)[C@@]2(C(=O)OC)CO[C@H]3[C@@H](O)[C@@](C)([C@]45O[C@@]4(C)[C@H]4C[C@@H]5O[C@@H]5OC=C[C@@]54O)[C@H]4[C@]1(CO[C@]4(O)C(=O)OC)[C@@H]32,inactive,inactive,inactive,–,–,inactive,inactive,–,6.01% (inactive),inactive,inactive,2.71% (inactive),–,–,inactive,-1.4% (inactive),–,–
c1cc2c(cc1[C@H]1OC[C@@H]3[C@H]1CO[C@H]3c1ccc3c(c1)OCO3)OCO2,–,–,–,–,–,–,–,–,–,–,–,–,–,–,–,–,–,inactive
COc1nc(C)nc(NC(=O)NS(=O)(=O)c2ccccc2CCC(F)(F)F)n1,inactive,inactive,inactive,1.64% (inactive),inactive,inactive,inactive,inactive,1.94% (inactive),inactive,inactive,6.02% (inactive),34.6,inactive,inactive,-0.385% (inactive),1.14% (inactive),–
CCOP(=S)(OCC)Oc1ncn(-c2ccccc2)n1,inactive,inactive,inactive,2.14% (inactive),–,–,inactive,inactive,–,inactive,–,5.78% (inactive),1.15,inactive,inactive,–,–,–
O=[As](O)(O)O,inactive,inactive,inactive,-0.515% (inactive),inactive,–,inactive,–,-0.546% (inactive),–,inactive,-0.986% (inactive),6.63,inactive,–,-0.92% (inactive),-1.48% (inactive),–
CN1Cc2c(ccc3c2OCO3)C2C(O)Cc3cc4c(cc3C21)OCO4 (stereo not drawn),–,–,–,–,–,–,–,–,–,–,–,–,–,–,–,–,–,inactive
C=CC(=O)NCO,inactive,inactive,inactive,0.901% (inactive) and -4.9% (inactive),inactive,inactive,–,501 µM (active),0.261% (inactive) and -0.511% (inactive),inactive,inactive,-1.79% (inactive) and 14.2% (inactive),1.4,inactive,–,–,3.28% (inactive) and -7.26% (inactive),–
CCOP(=O)(OCC)SCSC(C)(C)C,inactive,inactive,inactive,–,inactive,–,inactive,inactive,–,inactive,inactive,3.02% (inactive),5.82,inactive,inactive,-3.03% (inactive),1.41% (inactive),–
